# GDH-TPI inh – inhibits GDH-TPI coupling enzymes, artifact for Mtb FBA screen; GDH-TPI coupled enzyme counterscreen, NADH absorbance; inhibition, % at 4.8 µM; 360,000 tested, 1.2% active; AID 588335; in the data active = inhibition above about 30%;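 note: 0% = DMSO wells and 100% = wells lacking the enzyme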
# Rv3671c inh – Rv3671c (M. tuberculosis) protease inhibition; 320,000 tested, 0.048% active; AID 2606; inhibition, % at 5.96 µM; P9WHR9; in the data active = inhibition above about 38%;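 note: extracellular domain of Rv3671c used as enzyme; 0% = enzyme with DMSO and 100% = no enzyme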
# RecA splice inh – inhibitors of M. tuberculosis RecA intein splicing. inhibition, % (test concentration not listed). P9WHJ3. 290,000 tested, 0.75% active. cell-free RecA intein splicing, fluorescence; in the data active = inhibition above about 30%; inconclusive = no clear call, values can overlap the other calls;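 note: 0% = vehicle wells and 100% = reference inhibitor control wells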
# Target sequence (P9WHJ3 whole entry, looked up, canonical isoform): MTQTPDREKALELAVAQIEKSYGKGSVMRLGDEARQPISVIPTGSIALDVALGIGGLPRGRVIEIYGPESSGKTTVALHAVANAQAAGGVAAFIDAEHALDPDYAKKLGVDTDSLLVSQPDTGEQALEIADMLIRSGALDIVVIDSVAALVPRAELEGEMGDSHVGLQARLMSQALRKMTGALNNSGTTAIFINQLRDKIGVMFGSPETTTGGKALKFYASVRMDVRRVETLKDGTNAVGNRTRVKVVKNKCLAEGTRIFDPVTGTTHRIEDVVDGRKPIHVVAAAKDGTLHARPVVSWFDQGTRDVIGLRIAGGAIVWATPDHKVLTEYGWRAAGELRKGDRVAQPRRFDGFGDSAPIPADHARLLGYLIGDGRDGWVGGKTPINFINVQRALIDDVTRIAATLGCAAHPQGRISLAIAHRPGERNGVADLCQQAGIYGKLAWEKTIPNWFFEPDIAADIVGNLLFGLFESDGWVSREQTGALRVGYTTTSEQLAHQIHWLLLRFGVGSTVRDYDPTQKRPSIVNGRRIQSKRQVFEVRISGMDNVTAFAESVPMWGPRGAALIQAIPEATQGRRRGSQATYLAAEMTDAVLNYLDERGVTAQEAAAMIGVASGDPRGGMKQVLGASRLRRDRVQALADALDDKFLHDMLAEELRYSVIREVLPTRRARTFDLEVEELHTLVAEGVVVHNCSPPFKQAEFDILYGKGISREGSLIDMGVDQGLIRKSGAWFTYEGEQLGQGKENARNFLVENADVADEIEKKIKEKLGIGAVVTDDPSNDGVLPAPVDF
# Mtb bLac sens – beta-lactam sensitization of Mtb H37Rv. M. tuberculosis H37Rv growth with meropenem, percent inhibition. inhibition, % at 25 µM. 330,000 tested, 0.27% active. AID 434955; call rule not given here;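 note: growth measured after seven days incubation then overnight dye step; 0% = bacteria only wells and 100% = bacteria with antibiotic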
# FBA Mtb inh – inhibitors of M. tuberculosis fructose-bisphosphate aldolase; P9WQA3; purified M. tuberculosis FBA, fluorescence read-out; inhibition, % at 1 µM; 360,000 tested, 2.3% active; AID 588726; in the data active = inhibition above about 27%;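 note: 0% = vehicle and 100% = reference inhibitor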
# UGM FP inh – blocks M. tuberculosis UGM enzyme. P9WIQ1. purified UGM, fluorescence polarization probe displacement. inhibition, % at 10 µM. 320,000 tested, 0.06% active; in the data active = inhibition above about 10%, passing the limit was not always enough; inconclusive = no clear call, values can overlap the other calls
# An asterisk follows results filed as active; i = inactive; ? = inconclusive; / = no result given; + = active, no number. An excerpt weighted towards active compounds, which were near 4% of everything screened.
SMILES,GDH-TPI inh,Rv3671c inh,RecA splice inh,Mtb bLac sens,FBA Mtb inh,UGM FP inh
CCNc1nc(Cl)nc(-c2cn(-c3ccccc3)c3ccccc23)n1,28,-7,-2,45,6,-1
Cn1c(=O)c2cc(NC(=O)NCc3ccc(F)cc3)ccc2n1C,12,/,/,/,162*,/
CC(=O)Nc1nc2n(n1)C(c1ccc(Cl)cc1)C=C(C)N2 (stereo not drawn),12,6,-82,-10,119*,-1
COc1ccc(C(=O)NNC(=S)NC(=O)c2cccc([N+](=O)[O-])c2)cc1,35*,5,0,91,0,3
CN1CCN(c2ccc(S(=O)(=O)N3CCCCC3)cc2NC(=O)c2ccc(F)cc2F)CC1,-3,3,-1,-3,1,/
CCCCn1c(=O)[nH]c(=O)c2c1nc(-c1ccc(C#N)cc1)n2C1CCCC1,7,4,0,-13,166*,3
COc1cc(NC(=O)COc2ccccc2[N+](=O)[O-])ccc1NC(=O)c1cccs1,41*,/,-2,/,0,/
O=C(NCCN1CCOCC1)c1cc(-c2ccccc2)nc2ccccc12,12,/,/,/,0,/
C=C(C)Cn1c2ccc(NC(=O)NCc3ccc(F)cc3)cc2c(=O)n1C,7,/,/,/,190*,/
CCc1nc2ccc(C(=O)N(CC)CCN(C)C)cn2c1N(CC)C(=O)NCCc1ccccc1,8,/,/,/,5,/
CCCc1cc(=O)oc2c3c(cc(OCC(=O)NCCCn4ccnc4)c12)OC(C)(C)CC3,16,3,0,-3,170*,-1
Cc1nc2sc(-c3ccccc3)cc2c(=O)n1N,47*,-15,0,-9,0,0
COC(=O)c1ccccc1NC(=O)CSc1nc2ccsc2c(=O)n1CCCCC(=O)O,10,/,/,/,6,/
COC(=O)c1sc(NC(=O)c2ccco2)nc1C,41*,-4,-2,3,-1,-3
COc1ccc(CN2CCNC(=O)C2CC(=O)N(C)C2CCOCC2)cc1OC (stereo not drawn),2,/,/,/,0,/
CC1=CC(=C(C#N)C#N)C=C(C)N1CCN1CCNCC1,31*,9,-10,-10,-2,-3
CC1CCN(c2oc(-c3ccccc3Cl)nc2C#N)CC1,27,3,-2,4,20,0
COC(=O)Cc1c(C)c2cc(Cl)c(OC(=O)c3ccco3)cc2oc1=O,2,4,-179,19,+,4
N=c1nc(-c2ccccc2)ccn1O,39*,-2,-1,1,-15,4
CCOC(=O)CNc1ccc2c(c1)OCO2,2,6,-4,-3,3,12*
CC[C@@H](C)[C@H](NC(=O)Cc1c(C)c2cc3c(C)coc3c(C)c2oc1=O)C(=O)O,7,-4,-3,2,18,1
O=C1c2ccccc2S(=O)N1c1cccc(F)c1 (stereo not drawn),-9,/,/,/,-1,/
CS(=O)(=O)c1ccc2nc(NC(=O)c3cccc([N+](=O)[O-])c3)sc2c1,39*,-4,-1,-2,-2,-1
O=C(CCn1cnc2ccccc2c1=O)Nc1cccc(Cl)c1,-3,-5,-5,-7,-4,-1
O=C(NC1CCCCC1)C1CCCN1S(=O)(=O)c1ccc(Cl)cc1 (stereo not drawn),1,1,2,3,-5,3
SMILES,GDH-TPI inh,Rv3671c inh,RecA splice inh,Mtb bLac sens,FBA Mtb inh,UGM FP inh
Cc1cccc(NC(=O)CNC(=O)CN2C(=O)NC3(CCc4ccccc43)C2=O)c1C (stereo not drawn),7,/,/,/,6,/
O=C(CNC(=O)c1ccccc1)N/N=C/C=C/c1ccccc1,11,2,0,1,-2,0
Nc1ccc(-c2cnc(-c3ccc(N)cc3)nc2)cc1,67*,7,0,16,-6,0
CCOC(=O)/C(=C/c1c(C)n(C)c2ccc([N+](=O)[O-])cc12)C(C)=O,31*,-1,-2,-3,-8,0
CC(/C=C/c1ccc2c(c1)OCO2)=N\NC(=O)C(O)c1ccccc1 (stereo not drawn),28,13,/,-10,-1,-2
Cc1ccc2cc(C3C(C#N)=C(N)Oc4c3ccc3cccnc43)c(=O)[nH]c2c1 (stereo not drawn),35*,9,-1,2,4,-2
O=C(CSc1nnc(NC(=O)c2c(F)cccc2F)s1)NC1CCCC1,-7,-5,-2,-11,-1,1
CCn1c(SCC(=O)Nc2oc(-c3ccccc3)c(-c3ccccc3)c2C#N)nnc1-c1ccco1,14,-15,/,3,-2,-1
Cc1no[n+]([O-])c1COc1ccc(/C=C2\NC(=S)NC2=O)cc1,39*,-15,4,3,3,2
Cc1ccc(NC2CCCN(C(=O)CCN3CCOCC3)C2)cc1C (stereo not drawn),-3,0,0,-15,0,1
Cc1cccc(CN2C(=O)N/C(=C/c3ccc(C)s3)C2=O)c1,25,-3,0,2,-1,-1
O=C(N/C(=C/c1ccc(Br)cc1)c1nc2ccccc2[nH]1)c1ccco1,32*,-13,0,7,5,2
O=C(N/N=C/c1cccc2ccccc12)c1cccc(F)c1,34*,-13,3,2,-2,0
COc1cccc(CNC(=O)COc2cc3c(c4oc(=O)cc(C)c24)CCC(C)(C)O3)c1,20,-14,1,4,168*,0
CC(=O)c1ccc(N2CCN(S(=O)(=O)c3cn(C)cn3)CC2)cc1,37*,-5,-1,1,3,0
CCN(CC)CC(=O)Nc1sc(C)cc1C(=O)c1ccccc1,6,-15,-1,11,-1,1
O=C(Nc1ccccc1Cl)c1cc(C2CCCCN2S(=O)(=O)c2ccc(F)cc2F)on1 (stereo not drawn),6,/,/,/,-1,/
Cc1cccc(NC(=O)COc2ccc(-c3nn(C)c(=O)c4ccccc34)cc2)c1,1,-8,/,2,-1,1
COc1ccc(C(=O)N/C(=C\c2cn(C)c3ccccc23)C(=O)NCCCn2ccnc2)cc1OC,18,-2,-1,0,2,-6
CN(C)c1ccc(/C=C2\SC(=O)N(CCc3nnc(N)s3)C2=O)cc1,32*,-14,-3,19,-22,-1
CNc1nc(N)c([N+](=O)[O-])c(Nc2ccccc2OC)n1,32*,-16,-1,5,6,-1
COc1c2ccoc2c(OC[C@@H](OC(C)=O)C(C)(C)O)c2oc(=O)ccc12,11,-8,/,2,6,0
